The results in this text go back to PubChem BioAssay (NCATS).

Results filed as inconclusive are left out. A number with no mark means an inactive call. Activity calls are given as the source filed them. Calls come from the whole dose curve; as a rule, active = well fitted inhibition curve with a large enough effect; inconclusive = small, poorly fitted or top-dose-only effect; inactive = flat fitted curve, though single readings scatter.
Potency is the fitted concentration of half-maximal effect.

The test system of the assay is Zika virus NS2B-NS3 protease. The experiment in a line: Primary screen GU AMC qHTS for Zika virus inhibitors (AID 1347154).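 For activity change, negative = inhibition: 0% = no-inhibitor control and -100% = no-enzyme control.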 Note: nearly all actives have a fitted effect of over 70% in size. The conditions noted are these: Zika NS2B-NS3 unlinked protease, AMC fluorogenic substrate; series mostly up to 54.1 µM; activity change, negative = inhibition: at the top concentration. The essentials:
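Unlinked Zika NS2B hydrophilic domain/NS3 protease domain noncovalent complex (25 nM final) in 10 mM Tris-HCl pH 8.0, 0.01% Tween 20, with AMC peptide substrate. Fluorescence (ex 340, em 450 nm) change over 15 min, room temperature; percent inhibition fitted to 4-parameter Hill equation.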
As for `CN[C@@H]1Cc2cccc3[nH]c(=O)n(c23)C1`, the “activity change, negative = inhibition” value is 14.7%.

In the case of `CCO/N=C(\CC)C1=C(O)CC(c2c(C)cc(C)cc2C)CC1=O` (stereo not given), the “activity change, negative = inhibition” value was -4.17% [at 104 µM].

For `CC(O)=C(C#N)C(=O)Nc1cc(Br)ccc1Br`, the “activity change, negative = inhibition” value is -9.8%.

`O=[N+]([O-])c1c2ccccc2cc2ccccc12`: the “activity change, negative = inhibition” value is -3.52% [at 104 µM].

In the case of `O=[N+]([O-])c1cc([N+](=O)[O-])c2ccccc2c1`, the “activity change, negative = inhibition” value is -0.249% [at 104 µM].

Regarding `CN[C@@H](C)[C@H](O)c1ccccc1`, the “activity change, negative = inhibition” value was -0.32%.

Take `C[C@]12CCC(=O)C(O)=C1CC[C@@H]1[C@H]3CCC(=O)[C@@]3(C)CC[C@@H]12`: the “activity change, negative = inhibition” value is -7.44%.

Consider `O=S(=O)(CC1CS1)c1ccc(Oc2ccccc2)cc1` (stereo not given), for which the “activity change, negative = inhibition” value is -4.37%.

With `CCOC(=O)c1cncn1[C@H](C)c1ccccc1`, the “activity change, negative = inhibition” value was 6.85%.

For the molecule `C[C@H]([C@H](O)CCC(C)(C)O)[C@H]1CC[C@@]2(O)C3=CC(=O)[C@@H]4C[C@@H](O)[C@@H](O)C[C@]4(C)[C@@H]3CC[C@]12C`, the “activity change, negative = inhibition” value was 7.96%.

In the case of `COc1ccc(C(c2ccc(OC)cc2)C(Cl)(Cl)Cl)cc1`, the “activity change, negative = inhibition” value is -8.26% [at 104 µM].

Take `CCOP(=O)(OCC)C(C)NC(=O)N(CCCl)N=O` (stereo not given): the “activity change, negative = inhibition” value is 12.6%.

Consider `CN(C)NC(=O)CCC(=O)O`, for which the “activity change, negative = inhibition” value was 2.15%.

As for `O=S(=O)(F)Cc1ccccc1`, the “activity change, negative = inhibition” value was 10.1%.

Consider `COCCOCCO`, for which the “activity change, negative = inhibition” value was -6.81% [at 104 µM].

In the case of `O=C(O)COc1ccccc1`, the “activity change, negative = inhibition” value is -0.332%.

For `C[C@]12CC[C@@H]3[C@@H](CCC4=CC(=O)CC[C@@H]43)[C@@H]1CC[C@@H]2OC(=O)CCc1ccccc1`, the “activity change, negative = inhibition” value is 5.7%.

Turning to `O=c1cccc2n1CC1CNC[C@H]2C1`, the Potency result is “inactive”.

With `O=C1CCC[C@@H]2[C@H]3CCCN4CCC[C@@H](CN12)[C@@H]34`, the “activity change, negative = inhibition” value was 1.98%.

Turning to `Nc1ccc([N+](=O)[O-])cc1`, the “activity change, negative = inhibition” value is -3.84% [at 104 µM].

Turning to `CCCCCCCCCC(CC)c1ccc(S(=O)(=O)O)cc1` (stereo not given), the Potency is 11.7 µM (active).

Turning to `CCOP(=O)(NC(C)C)Oc1ccc(SC)c(C)c1` (stereo not given), the “activity change, negative = inhibition” value is -1.24% [at 104 µM].

Turning to `c1cc2c(cc1[C@H]1OC[C@H]3[C@H]1CO[C@H]3c1ccc3c(c1)OCO3)OCO2`, the “activity change, negative = inhibition” value is 5.68%.

Turning to `CCCCOC(=O)c1ccccc1C(=O)OCc1ccccc1`, the “activity change, negative = inhibition” value is -8.12% [at 104 µM].

As to `N=c1c2c(-c3ccccc3)c(-c3ccccc3)n(Cc3ccccc3)c2ncn1C1CCC(O)CC1` (stereo not given), the “activity change, negative = inhibition” value is 5.9%.

For `CCN1C[C@]2(OC(=O)c3ccccc3NC(C)=O)CC[C@H](OC)[C@@]34[C@H]5CC6[C@@H](OC)C[C@](O)(C(C[C@@H]23)[C@@H]14)[C@@]5(O)[C@@H]6OC`, the “activity change, negative = inhibition” value was -15.9%.

For `Cc1ccc(Cl)c(O)c1`, the “activity change, negative = inhibition” value is 1.71%.

Take `COc1cccc2c1[C@]13CCN(CC4CC4)[C@H](C2)[C@]1(OC)CCC(=O)C3`: the “activity change, negative = inhibition” value was 15.1%.

Regarding `O=S(=O)(O)C(F)(F)C(F)(F)C(F)(F)C(F)(F)C(F)(F)C(F)(F)C(F)(F)C(F)(F)F`, the Potency was 11.2 µM (active).

With `c1ccc2c(CN3CCNCC3)cccc2c1`, the “activity change, negative = inhibition” value was 4.48%.

Regarding `CC(C)Oc1cccc(NC(=O)c2ccccc2C(F)(F)F)c1`, the “activity change, negative = inhibition” value is -3.54% [at 104 µM].

Consider `COc1ccc2c(c1)[C@]13CCCCC1C(C2)N(C)CC3` (stereo not given in full), for which the “activity change, negative = inhibition” value was 2.49%.

As to `CO/C=C(/C(=O)OC)c1ccccc1Oc1cc(Oc2ccccc2C#N)ncn1`, the “activity change, negative = inhibition” value is 1.19% [at 104 µM].

`O=S(=O)(O)C(F)(F)C(F)(F)C(F)(F)C(F)(F)F`: the “activity change, negative = inhibition” value is 1.57% [at 104 µM].

Regarding `Nc1ccc(Sc2ccc(N)cc2)cc1`, the “activity change, negative = inhibition” value was 3.99% [at 104 µM].
